PubChem BioAssay (EPA / NIEHS)
Records with an inconclusive call do not appear. Calls of active or inactive are those of the source. The calls were made as follows, unless noted: active = hit-call score of the fitted dose curve at least 0.9, where 1 is the maximum; inactive = score below 0.9.

Key:
[1] = ATG_TAL_CIS: Attagene CIS-FACTORIAL HepG2 Assay for human TAL Basal Promoter (AID 2282966); details: HepG2 Attagene cis-factorial TAL promoter reporter; actives raise or lower the signal;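 also: background control endpoint measuring basal TAL promoter reporter mRNA not a specific factor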
Outline: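 HepG2, transient MRTU transfection, 24 h compound exposure; RNA → oligo(dT) RT → PCR → 6-FAM primer extension → HpaI digest → CE fluorescence. Bidirectional curve fit vs DMSO. Background-control readout.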

[2] = ATG_TGFb_CIS: Attagene CIS-FACTORIAL HepG2 Assay for human Transforming Growth Factor (TGF) (AID 2282967); details: HepG2 Attagene CIS TGFb reporter, mRNA transcription; actives raise or lower the signal
Outline: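 Endogenous TGFB1-linked transcription factor activity read as reporter mRNA via RT-PCR and capillary electrophoresis, 24 h after dosing transiently transfected HepG2 cells. Gain or loss of signal fitted relative to DMSO.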

[3] = ATG_VDRE_CIS: Attagene CIS-FACTORIAL HepG2 Assay for human Vitamin D Receptor Element (VDRE) (AID 2282968); details: HepG2 VDRE cis-reporter transcription, actives raise or lower the signal
Outline: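 Readout is VDRE-driven reporter mRNA reflecting endogenous factor activity in human HepG2 cells, sampled 24 h post-dose. Quantification used labelled RT-PCR products separated by capillary electrophoresis; bidirectional analysis relative to DMSO.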

[4] = target: Nuclear receptor subfamily 1 group I member 3 (Homo sapiens) (UniProt Q14994); assay: ATG_CAR_TRANS: Attagene TRANS-FACTORIAL HepG2 Assay for human Constitutive Androstane Receptor (CAR) (AID 2282969; active = hit-call score of the fitted dose curve at least 0.9, where 1 is the maximum;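 also: activators raise reporter mRNA above DMSO so AC50 marks induction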); details: HepG2 Attagene TRANS-FACTORIAL CAR reporter
Chain of Nuclear receptor subfamily 1 group I member 3 (Homo sapiens) (Q14994 whole entry, looked up, the tested form may be a part): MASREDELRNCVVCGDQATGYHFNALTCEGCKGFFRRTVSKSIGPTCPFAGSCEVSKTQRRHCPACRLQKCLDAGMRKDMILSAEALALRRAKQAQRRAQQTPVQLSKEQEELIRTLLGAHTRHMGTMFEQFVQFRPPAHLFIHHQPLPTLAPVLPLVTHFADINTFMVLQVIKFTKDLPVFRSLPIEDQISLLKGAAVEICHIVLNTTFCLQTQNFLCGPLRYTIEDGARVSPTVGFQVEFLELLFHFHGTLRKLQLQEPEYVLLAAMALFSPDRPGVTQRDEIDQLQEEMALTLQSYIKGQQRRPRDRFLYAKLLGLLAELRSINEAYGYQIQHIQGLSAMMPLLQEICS
Outline: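 Signal is reporter mRNA induction relative to DMSO, measured 24 h after dosing by RT-PCR with fluorescent primer extension and capillary electrophoresis. Human HepG2 liver cells carried transiently transfected chimeric NR-Gal4/GAL4-UAS reporter constructs.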

[5] = target: Steroid hormone receptor ERR1 (Homo sapiens) (UniProt P11474); assay: ATG_ERRa_TRANS: Attagene TRANS-FACTORIAL HepG2 Assay for human Estrogen-Related Receptor alpha (ERRa) (AID 2282971; active = hit-call score of the fitted dose curve at least 0.9, where 1 is the maximum); details: HepG2 Attagene TRANS reporter, ERRa transactivation
Chain of Steroid hormone receptor ERR1 (Homo sapiens) (P11474 whole entry, looked up, the tested form may be a part): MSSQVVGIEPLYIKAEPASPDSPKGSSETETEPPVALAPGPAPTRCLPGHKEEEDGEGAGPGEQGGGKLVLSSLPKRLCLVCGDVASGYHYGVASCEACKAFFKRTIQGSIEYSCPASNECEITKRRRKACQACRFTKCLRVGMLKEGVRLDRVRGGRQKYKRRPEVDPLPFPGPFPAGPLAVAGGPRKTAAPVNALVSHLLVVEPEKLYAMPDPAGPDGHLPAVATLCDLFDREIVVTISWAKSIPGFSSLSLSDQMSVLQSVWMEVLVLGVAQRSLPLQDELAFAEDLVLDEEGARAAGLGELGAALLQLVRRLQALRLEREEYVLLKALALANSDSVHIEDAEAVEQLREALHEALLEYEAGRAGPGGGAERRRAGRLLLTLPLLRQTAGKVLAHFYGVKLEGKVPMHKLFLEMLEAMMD
Outline: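 Transfected HepG2, 24 h dosing, ERRa-Gal4 chimera driving GAL4-UAS reporter. Readout: reporter mRNA via RT-PCR plus capillary electrophoresis (fluorescence). Positive direction vs DMSO control.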

[6] = target: X-box-binding protein 1 (Homo sapiens) (UniProt P17861); assay: ATG_Xbp1_CIS: Attagene CIS-FACTORIAL HepG2 Assay for human X-box Binding Protein 1 (XBP1) (AID 2282972); details: HepG2 XBP1 cis-element reporter, Attagene multiplex; actives raise or lower the signal
Chain of X-box-binding protein 1 (Homo sapiens) (P17861 whole entry, looked up): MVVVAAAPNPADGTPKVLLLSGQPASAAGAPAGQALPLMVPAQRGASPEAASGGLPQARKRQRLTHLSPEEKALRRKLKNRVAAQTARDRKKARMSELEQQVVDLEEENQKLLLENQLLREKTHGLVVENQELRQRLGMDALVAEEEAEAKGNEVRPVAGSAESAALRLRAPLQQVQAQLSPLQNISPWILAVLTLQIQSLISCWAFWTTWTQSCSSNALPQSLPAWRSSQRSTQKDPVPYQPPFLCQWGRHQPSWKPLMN
Outline: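 Reporter transcripts were quantified by RT-PCR with fluorescent primer extension and capillary electrophoresis after 24 h chemical exposure. Cells: transiently transfected HepG2 carrying cis-regulated reporter constructs; data fitted bidirectionally relative to DMSO.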

[7] = ATG_M_19_TRANS: Attagene TRANS-FACTORIAL HepG2 Assay for M19 Transcription Factor (Internal Marker) (AID 2282974; active = hit-call score of the fitted dose curve at least 0.9, where 1 is the maximum); details: HepG2 Attagene TRANS-FACTORIAL M19 internal marker reporter
Outline: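 HepG2 transiently transfected with GAL4-UAS multiplex reporter constructs, exposed 24 h; reporter RNA quantified by RT-PCR, 6-FAM labeling, HpaI digestion and capillary electrophoresis; internal background marker fitted upward versus DMSO.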

[8] = ATG_GAL4_TRANS: Attagene TRANS-FACTORIAL HepG2 Assay for GAL4 (Internal Marker) (AID 2282976; active = hit-call score of the fitted dose curve at least 0.9, where 1 is the maximum); details: HepG2 Attagene TRANS GAL4 internal marker reporter
Outline: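 RT-PCR/capillary electrophoresis readout of reporter mRNA. HepG2, transient MRTU transfection (GAL4-UAS reporters), 24 h compound exposure. Background-control endpoint, positive direction vs DMSO baseline.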

[9] = target: Hepatocyte nuclear factor 4-alpha (Homo sapiens) (UniProt P41235); assay: ATG_HNF4a_TRANS: Attagene TRANS-FACTORIAL HepG2 Assay for human Hepatocyte Nuclear Factor 4 alpha (HNF4a) (AID 2282982; active = hit-call score of the fitted dose curve at least 0.9, where 1 is the maximum); details: HepG2 HNF4a transactivation reporter, mRNA readout
Chain of Hepatocyte nuclear factor 4-alpha (Homo sapiens) (P41235 whole entry, looked up, the tested form may be a part): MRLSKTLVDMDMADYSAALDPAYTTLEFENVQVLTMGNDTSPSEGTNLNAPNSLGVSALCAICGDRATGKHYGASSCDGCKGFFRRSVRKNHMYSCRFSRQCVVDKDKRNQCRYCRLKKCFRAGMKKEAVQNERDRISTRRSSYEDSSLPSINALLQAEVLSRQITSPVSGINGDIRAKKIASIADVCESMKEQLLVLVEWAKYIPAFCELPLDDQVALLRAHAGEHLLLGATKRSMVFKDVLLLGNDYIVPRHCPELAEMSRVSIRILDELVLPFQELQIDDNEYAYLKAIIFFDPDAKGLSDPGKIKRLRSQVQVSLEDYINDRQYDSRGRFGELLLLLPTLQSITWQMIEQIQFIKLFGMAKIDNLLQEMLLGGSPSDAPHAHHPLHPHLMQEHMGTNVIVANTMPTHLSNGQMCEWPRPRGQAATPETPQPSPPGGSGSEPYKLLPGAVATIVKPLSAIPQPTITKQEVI
Outline: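 Activity of an exogenous HNF4a–Gal4 fusion scored as induced GAL4-UAS reporter transcripts after 24 h chemical exposure of transfected human HepG2 cells. Read-out via RT-PCR with 6-FAM labelling and capillary electrophoresis; rise over DMSO baseline.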

[10] = target: Transcriptional activator Myb (Homo sapiens) (UniProt P10242); assay: ATG_Myb_CIS: Attagene CIS-FACTORIAL HepG2 Assay for human Myeloblastosis (Myb) Proto-Oncogene Transcription Factor (AID 2282986); details: HepG2 Attagene CIS-FACTORIAL Myb reporter transcription; actives raise or lower the signal
Chain of Transcriptional activator Myb (Homo sapiens) (P10242 whole entry, looked up): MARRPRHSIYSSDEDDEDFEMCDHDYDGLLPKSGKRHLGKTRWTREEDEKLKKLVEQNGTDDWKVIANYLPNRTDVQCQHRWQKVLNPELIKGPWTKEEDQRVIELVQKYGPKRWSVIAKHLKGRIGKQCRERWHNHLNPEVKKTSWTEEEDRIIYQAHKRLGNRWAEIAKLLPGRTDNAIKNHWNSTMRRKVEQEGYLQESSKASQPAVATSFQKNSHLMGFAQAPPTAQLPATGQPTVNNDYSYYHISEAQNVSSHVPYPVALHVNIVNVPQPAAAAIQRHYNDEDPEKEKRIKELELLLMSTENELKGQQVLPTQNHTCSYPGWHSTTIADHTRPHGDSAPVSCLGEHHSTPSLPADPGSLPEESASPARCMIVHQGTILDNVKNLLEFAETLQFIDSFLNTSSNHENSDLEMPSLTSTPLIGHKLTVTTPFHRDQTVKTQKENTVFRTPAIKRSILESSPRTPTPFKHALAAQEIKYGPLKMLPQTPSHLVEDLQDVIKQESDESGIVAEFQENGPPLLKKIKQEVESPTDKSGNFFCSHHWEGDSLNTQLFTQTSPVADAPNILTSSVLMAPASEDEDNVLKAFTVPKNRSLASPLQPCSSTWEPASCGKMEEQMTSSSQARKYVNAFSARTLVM
Outline: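 Transiently transfected HepG2 cells carrying a multiplexed cis-promoter reporter set report endogenous Myb activity after 24 h compound exposure. Reporter mRNA is read by RT-PCR with capillary electrophoresis of fluorescent products, fitted bidirectionally against DMSO.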

[11] = target: Nuclear respiratory factor 1 (Homo sapiens) (UniProt Q16656); assay: ATG_NRF1_CIS: Attagene CIS-FACTORIAL HepG2 Assay for human Nuclear Respiratory Factor 1 (NRF1) Orphan Gene (AID 2282987); details: HepG2 NRF1 cis-element reporter, Attagene multiplex; actives raise or lower the signal
Chain of Nuclear respiratory factor 1 (Homo sapiens) (Q16656 whole entry, looked up): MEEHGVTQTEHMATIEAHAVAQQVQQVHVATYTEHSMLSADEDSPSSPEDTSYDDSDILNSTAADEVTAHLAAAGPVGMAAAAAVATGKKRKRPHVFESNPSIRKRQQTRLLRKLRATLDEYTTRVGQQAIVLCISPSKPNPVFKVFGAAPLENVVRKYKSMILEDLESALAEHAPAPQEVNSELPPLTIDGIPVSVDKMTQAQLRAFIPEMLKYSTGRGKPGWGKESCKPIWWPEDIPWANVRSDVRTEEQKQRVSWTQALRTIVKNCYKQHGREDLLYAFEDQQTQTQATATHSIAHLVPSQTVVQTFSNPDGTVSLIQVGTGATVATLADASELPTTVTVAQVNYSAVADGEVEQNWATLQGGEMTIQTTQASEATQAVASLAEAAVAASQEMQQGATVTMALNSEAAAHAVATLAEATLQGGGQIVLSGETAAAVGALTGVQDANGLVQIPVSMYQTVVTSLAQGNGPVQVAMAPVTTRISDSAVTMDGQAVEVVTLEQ
Outline: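 HepG2 cells transiently transfected with multiple cis-regulated reporter units, exposed 24 h. Reporter mRNAs measured by RT-PCR, fluorescent labelling, HpaI digestion and capillary electrophoresis; bidirectional fitting against DMSO.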

[12] = ATG_NFI_CIS: Attagene CIS-FACTORIAL HepG2 Assay for human Nuclear Factor I (NFI) (AID 2282989); details: HepG2 cis-regulatory reporter, NFI response element transcription; actives raise or lower the signal
Outline: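 Reporter transcripts were measured by RT-PCR with fluorescent primer extension and capillary electrophoresis 24 h post-treatment. HepG2 cells carried transiently transfected cis-regulated reporter constructs reporting endogenous factor activity; gain or loss fitted against DMSO baseline.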

[13] = target: Oxysterols receptor LXR-alpha (Homo sapiens) (UniProt Q13133); assay: ATG_LXRa_TRANS: Attagene TRANS-FACTORIAL HepG2 Assay for human Liver X Receptor alpha (LXRa) (AID 2282980; active = hit-call score of the fitted dose curve at least 0.9, where 1 is the maximum); details: HepG2 Attagene TRANS reporter, LXRa transactivation
Chain of Oxysterols receptor LXR-alpha (Homo sapiens) (Q13133 whole entry, looked up, the tested form may be a part): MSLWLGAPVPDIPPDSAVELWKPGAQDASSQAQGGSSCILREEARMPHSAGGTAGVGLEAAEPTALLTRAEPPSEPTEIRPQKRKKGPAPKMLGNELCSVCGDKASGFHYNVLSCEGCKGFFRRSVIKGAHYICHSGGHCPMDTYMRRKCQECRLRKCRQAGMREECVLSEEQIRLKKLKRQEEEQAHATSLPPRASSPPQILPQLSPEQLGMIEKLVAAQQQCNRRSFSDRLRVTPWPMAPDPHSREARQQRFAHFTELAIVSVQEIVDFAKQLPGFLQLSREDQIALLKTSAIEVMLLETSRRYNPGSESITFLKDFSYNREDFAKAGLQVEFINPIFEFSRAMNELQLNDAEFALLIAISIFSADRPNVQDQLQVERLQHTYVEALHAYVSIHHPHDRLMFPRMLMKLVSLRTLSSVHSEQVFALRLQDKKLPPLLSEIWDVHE
Outline: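 Read-out: reporter transcript levels by RT-PCR plus capillary electrophoresis, fluorescence intensity. Transiently transfected HepG2, exogenous NR-GAL4 chimera, GAL4-UAS reporters; 24 h compound exposure. Activity = increase over DMSO negative control.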

[14] = target: Oxysterols receptor LXR-beta (Homo sapiens) (UniProt P55055); assay: ATG_LXRb_TRANS: Attagene TRANS-FACTORIAL HepG2 Assay for human Liver X Receptor beta (LXRb) (AID 2282981; active = hit-call score of the fitted dose curve at least 0.9, where 1 is the maximum); details: HepG2 Attagene TRANS GAL4-LXRb reporter, mRNA
Chain of Oxysterols receptor LXR-beta (Homo sapiens) (P55055 whole entry, looked up, the tested form may be a part): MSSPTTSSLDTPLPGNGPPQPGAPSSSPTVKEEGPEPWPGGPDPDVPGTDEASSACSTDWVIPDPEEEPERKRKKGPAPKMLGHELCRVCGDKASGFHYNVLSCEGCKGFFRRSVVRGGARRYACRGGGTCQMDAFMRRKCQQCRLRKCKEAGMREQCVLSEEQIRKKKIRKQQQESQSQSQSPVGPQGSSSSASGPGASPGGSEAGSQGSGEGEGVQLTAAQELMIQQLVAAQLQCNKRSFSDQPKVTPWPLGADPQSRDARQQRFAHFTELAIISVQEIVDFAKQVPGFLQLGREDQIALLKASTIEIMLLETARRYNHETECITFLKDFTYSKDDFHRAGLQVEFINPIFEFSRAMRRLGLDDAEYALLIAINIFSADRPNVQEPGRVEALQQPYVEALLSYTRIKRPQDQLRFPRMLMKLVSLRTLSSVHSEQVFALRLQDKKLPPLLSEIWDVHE
Outline: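 After 24 h chemical treatment of transfected HepG2 cells carrying exogenous NR-Gal4 chimeras, reporter mRNA was quantified by fluorescent RT-PCR and capillary electrophoresis; activity taken as increase over DMSO controls.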

[15] = ATG_M_32_TRANS: Attagene TRANS-FACTORIAL HepG2 Assay for M32 Transcription Factor (Internal Marker) (AID 2282984; active = hit-call score of the fitted dose curve at least 0.9, where 1 is the maximum;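 also: transcript level of a background control reporter unit measured by RT-PCR and capillary electrophoresis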); details: HepG2 Attagene TRANS M32 internal marker reporter
Outline: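 Internal background reporter in transfected HepG2: after 24 h chemical exposure, RNA reverse-transcribed, reporter cDNA amplified, fluorescently labelled and HpaI-cut, then sized by capillary electrophoresis. Gain of signal fitted against DMSO control.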

[16] = target: Estrogen-related receptor gamma (Homo sapiens) (UniProt P62508); assay: ATG_ERRg_TRANS: Attagene TRANS-FACTORIAL HepG2 Assay for human Estrogen-Related Receptor gamma (ERRg) (AID 2282977; active = hit-call score of the fitted dose curve at least 0.9, where 1 is the maximum;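 also: hits increase reporter signal over DMSO so potencies reflect activators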); details: HepG2 Attagene TRANS reporter, ERRg transactivation
Chain of Estrogen-related receptor gamma (Homo sapiens) (P62508 whole entry, looked up, the tested form may be a part): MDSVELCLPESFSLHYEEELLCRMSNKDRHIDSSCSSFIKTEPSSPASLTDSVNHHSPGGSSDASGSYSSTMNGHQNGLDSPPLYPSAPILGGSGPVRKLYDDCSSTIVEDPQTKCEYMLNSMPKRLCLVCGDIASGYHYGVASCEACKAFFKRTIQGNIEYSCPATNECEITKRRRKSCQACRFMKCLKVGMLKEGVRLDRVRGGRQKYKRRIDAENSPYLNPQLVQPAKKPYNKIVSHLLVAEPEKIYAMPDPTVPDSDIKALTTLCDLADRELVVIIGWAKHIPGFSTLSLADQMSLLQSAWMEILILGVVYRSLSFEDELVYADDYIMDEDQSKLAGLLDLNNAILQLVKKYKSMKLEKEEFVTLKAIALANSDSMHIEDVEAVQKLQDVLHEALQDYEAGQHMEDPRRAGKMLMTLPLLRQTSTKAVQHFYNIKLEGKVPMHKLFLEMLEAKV
Outline: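 Exogenous NR-Gal4 chimera activity measured as reporter transcript induction after 24 h in transiently transfected HepG2 cells. RNA reverse-transcribed, PCR-amplified, 6-FAM-labelled and resolved by capillary electrophoresis; increase over DMSO baseline.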

[17] = target: Glucocorticoid receptor (Homo sapiens) (UniProt P04150); assay: ATG_GR_TRANS: Attagene TRANS-FACTORIAL HepG2 Assay for human Glucocorticoid Receptor (GR) (AID 2282978; active = hit-call score of the fitted dose curve at least 0.9, where 1 is the maximum;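 also: activators score as hits since higher reporter transcript over DMSO is fitted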); details: HepG2 Attagene TRANS GR reporter, mRNA transcription
Outline: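 HepG2 cells transiently transfected with GAL4-UAS reporter units and exogenous GR-Gal4 chimera, dosed 24 h. Reporter mRNA by RT-PCR, FAM labeling, HpaI digest and capillary electrophoresis; gain-of-signal fit versus DMSO.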

[18] = target: Bile acid receptor (Homo sapiens) (UniProt Q96RI1); assay: ATG_FXR_TRANS: Attagene TRANS-FACTORIAL HepG2 Assay for Farnesoid X Receptor (FXR) (AID 2282979; active = hit-call score of the fitted dose curve at least 0.9, where 1 is the maximum;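 also: hits raise reporter mRNA above DMSO so AC50 marks FXR activation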); details: HepG2 Attagene TRANS FXR-GAL4 reporter transcription
Chain of Bile acid receptor (Homo sapiens) (Q96RI1 whole entry, looked up, the tested form may be a part): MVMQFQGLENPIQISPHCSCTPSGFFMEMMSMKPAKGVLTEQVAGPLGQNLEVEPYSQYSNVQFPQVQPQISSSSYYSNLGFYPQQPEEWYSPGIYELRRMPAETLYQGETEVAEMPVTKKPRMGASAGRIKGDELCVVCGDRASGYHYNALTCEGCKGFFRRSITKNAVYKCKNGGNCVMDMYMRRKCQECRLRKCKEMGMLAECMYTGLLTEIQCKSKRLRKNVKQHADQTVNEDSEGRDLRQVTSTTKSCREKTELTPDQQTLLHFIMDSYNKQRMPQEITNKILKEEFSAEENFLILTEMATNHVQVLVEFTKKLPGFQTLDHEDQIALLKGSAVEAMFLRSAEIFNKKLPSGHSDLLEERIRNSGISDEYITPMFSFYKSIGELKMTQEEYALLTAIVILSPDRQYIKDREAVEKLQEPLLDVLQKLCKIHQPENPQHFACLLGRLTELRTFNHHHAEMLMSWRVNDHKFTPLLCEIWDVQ
Outline: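 Read-out: fluorescent reporter transcripts quantified by capillary electrophoresis after RT-PCR of total RNA. Source cells were HepG2 transiently carrying chimeric NR-GAL4 plus GAL4-UAS reporter units, dosed 24 h. Activity fitted upward relative to DMSO baseline.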

[19] = ATG_M_06_TRANS: Attagene TRANS-FACTORIAL HepG2 Assay for M06 Transcription Factor (Internal Marker) (AID 2282983; active = hit-call score of the fitted dose curve at least 0.9, where 1 is the maximum); details: HepG2 Attagene TRANS M06 internal marker reporter
Outline: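 Read-out: fluorescent reporter cDNA fragments resolved by capillary electrophoresis after RT-PCR and HpaI cut. Source cells were HepG2 carrying transfected multi-reporter GAL4 constructs, dosed 24 h. Increase over DMSO control analysed.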

[20] = target: Nuclear receptor subfamily 4 group A member 2 (Homo sapiens) (UniProt P43354); assay: ATG_NURR1_TRANS: Attagene TRANS-FACTORIAL HepG2 Assay for human Nuclear Receptor Related Protein 1 (NURR1) (AID 2282985; active = hit-call score of the fitted dose curve at least 0.9, where 1 is the maximum); details: HepG2 Attagene TRANS reporter, mRNA readout
Outline: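 Reporter transcript induction, measured by RT-PCR with fluorescent labelling, HpaI digestion and capillary electrophoresis, after 24 hr dosing of human HepG2 cells transiently expressing an exogenous NR-Gal4 fusion with GAL4-UAS-driven reporters; DMSO as baseline.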

Measured: outcome

OC[C@H]1O[C@@H]2O[C@H]3[C@H](O)[C@@H](O)[C@@H](O[C@H]4[C@H](O)[C@@H](O)[C@@H](O[C@H]5[C@H](O)[C@@H](O)[C@@H](O[C@H]6[C@H](O)[C@@H](O)[C@@H](O[C@H]7[C@H](O)[C@@H](O)[C@@H](O[C@H]8[C@H](O)[C@@H](O)[C@@H](O[C@H]9[C@H](O)[C@@H](O)[C@@H](O[C@H]1[C@H](O)[C@H]2O)O[C@@H]9CO)O[C@@H]8CO)O[C@@H]7CO)O[C@@H]6CO)O[C@@H]5CO)O[C@@H]4CO)O[C@@H]3CO
not listed: [13] | [14] | [15] | [16] | [17] | [18] | [19] | [20]
inactive: all other assays above

C#CC(C)(O)CC(C)C (stereo not given)
not listed: [8] | [16] | [17] | [18] | [19] | [20]
inactive: all other assays above

C=CC(=O)OCCCC
inactive: [1] | [2] | [3] | [4] | [6] | [7] | [13] | [14] | [15] | [10] | [11]

O=C(O)CNc1ccccc1
not listed: [7] | [8] | [9] | [13] | [15] | [20]
inactive: all other assays above

NC1CCCCC1N (stereo not given)
not listed: [7] | [8] | [9] | [16] | [17] | [18]
inactive: all other assays above
